Measurements from PubChem BioAssay (Tox21).
Inconclusive results are not listed. Values without a mark were called inactive. The source made the active and inactive calls. Calls come from the whole dose curve; as a rule, active = well fitted cell-killing curve with a large enough effect in the repeat runs; inconclusive = weak or mixed curves, or effect the other way; inactive = flat fitted curve, though single readings scatter.

Test: qHTS assay to identify small molecule antagonists of the estrogen receptor alpha (ER-alpha) signaling pathway using the BG1 cell line in the presence of 0.1 nM 17-beta-estradiol - cell viability counter screen (AID 1259241); note: nearly all actives have a fitted effect of over 40% in size
Conditions: VM7Luc4E2 (BG1) viability, CellTiter-Fluor protease, 22 h, 0.1 nM estradiol agonist added; series mostly up to 92.4 µM; activity change, negative = cytotoxicity: at the top concentration
Description: National Center for Advancing Translational Sciences [NCATS]
NIH Chemical Genomics Center [NCGC]
U.S. Environmental Protection Agency [EPA]
National Institutes of Environmental Health Sciences [NIEHS]
National Toxicology Program [NTP]
U.S. Food and Drug Administration [FDA]
Estrogen receptor (ER), a member of the nuclear hormone receptor plays an important role in development, metabolic homeostasis and reproduction. Two subtypes of ER, ER-alpha and ER-beta, have similar expression patterns with some uniqueness in both types. Endocrine disrupting chemicals (EDCs) and their interactions with steroid hormone receptors like ER causes disruption of normal endocrine function. Therefore, it is important to understand the effect of environmental chemicals in ER signaling pathway. For identifying ER antagonists, VM7Luc4E2 cell line was used to screen against Tox21 compound libraries.
VM7Luc4E2 cell line (provided by Denison MS, University of California) endogenously express full-length ER-alpha and is stably transfected with a plasmid containing four estrogen responsive elements (ERE) upstream of a luciferase reporter gene. The current screening for identification of ER-alpha inhibitors against Tox21 compound libraries used lower concentration (0.1 nM) of 17beta-Estradiol as a stimulator. The cytotoxicity of the Tox21 compound libraries against VM7Luc4E2 cell line was tested by measuring live-cell protease activity using CellTiter-Fluor assay in the same wells.
Tox21 Assay Protocol Summary:
VM7Luc4E2 cells were cultured in phenol red free assay medium containing 10% charcoal stripped FBS for 5 days prior to the assay. The cells were dispensed at 4,000 cells/well in 4 uL of assay medium into white wall/solid-bottom 1536-well plates (Corning Life Sciences, Corning, NY) using a Multidrop Combi (ThermoFisher Scientific, Waltham, MA) dispenser. After the assay plates were incubated at 37C and 5% CO2 for 24 hr, 23 nL of compounds dissolved in DMSO, positive controls or DMSO only was transferred to the assay plates by a Pintool station (Kalypsys, San Diego, CA). The transfer of compounds was followed by the addition of 1 uL of 0.1 nM (final concentration) agonist (17beta-Estradiol)/assay medium using a Flying Reagent Dispenser (FRD, Aurora Discovery, San Diego, CA). The plates were incubated at 37C and 5% CO2 for 22 hr. For cytotoxicity assay, 1 uL of CellTiter-Fluor reagent (Promega Corporation, Madison, WI) was added to each well using the FRD and after 30 min incubation at 37C and 5% CO2, The fluorescence intensity was measured using ViewLux plate reader (PerkinElmer, Shelton, CT).
% is set by controls: 0 for no effect and ±100 for the full control effect; potency is the fitted concentration of half-maximal effect.

SMILES | Potency | activity change, negative = cytotoxicity
CCCCCCCC[N+](CCCCCCCC)(CCCCCCCC)CCCCCCCC | 61 µM (active) | –
O=c1cccccc1O | – | -1.81%
CCCCCCCCCCCCCCCS(=O)(=O)Oc1ccccc1 | – | 0.454% [at 42.5 µM]
C=CC(=O)OCC(CO)(COCC(COC(=O)C=C)(COC(=O)C=C)COC(=O)C=C)COC(=O)C=C | 15.2 µM (active) | –
Cc1cc(CCN2CCN(c3nsc4ccccc34)CC2)cc2c1NC(=O)CC2(C)C | 34.4 µM (active) | –
O=c1cc(-c2ccc(O)cc2)oc2cc(O)cc(O)c12 | – | -15.2%
CN(C)C(=O)C1(N2CCCCC2)CCN(CC[C@@]2(c3ccc(Cl)c(Cl)c3)CN(C(=O)c3ccccc3)CCO2)CC1 | 64.1 µM (active) | –
CCOc1nc2cccc(C(=O)OC(C)OC(=O)OC3CCCCC3)c2n1Cc1ccc(-c2ccccc2-c2nn[nH]n2)cc1 (stereo not given) | – | 9.57%
CN1CCN(CCC(=O)N2c3ccccc3Sc3ccc(C(F)(F)F)cc32)CC1 | – | -6.5% [at 42.5 µM]
Cc1cccc(CN2CCN(C(c3ccccc3)c3ccc(Cl)cc3)CC2)c1 (stereo not given) | – | 5.25% [at 42.5 µM]
CSc1cnc(C)cn1 | – | -0.987% [at 240 µM]
Nc1cc(C(F)(F)F)ccc1S | – | 5.01% [at 42.5 µM]
CSc1ccc(C(=O)c2[nH]c(=O)[nH]c2C)cc1 | – | 2.21% [at 42.5 µM]
C/C=C(\C)C(=O)OCc1ccccc1 | – | -10.4%
CN(C)c1ccc(SC#N)cc1 | – | 1.85%
Oc1cc2ccccc2c2ccccc12 | 21.7 µM (active) | –
CCc1cc(Cc2cc(CC)c(N)c(CC)c2)cc(CC)c1N | – | -14.1%
CCCCCCCCCCn1cc[n+](CCCCCCCCCC)c1C | 68.7 µM (active) | –
COc1c(C)c2c(c(O)c1C/C=C(\C)CCC(=O)O)C(=O)OC2 | – | 1.89% [at 42.5 µM]
CCN(CC)CCCC(C)Nc1c2ccc(Cl)cc2nc2ccc(OC)cc12 (stereo not given) | – | 2.89% [at 42.5 µM]

SMILES | Potency | activity change, negative = cytotoxicity
OCCCCCCCCCCCCBr | – | 2.12%
CC[C@H](c1ccc(O)cc1)[C@@H](CC)c1ccc(O)cc1 | inactive | –
O=C1CCCc2c1cc1ccc3cccc4ccc2c1c34 | – | 1.28%
CN(C/C=C/C#CC(C)(C)C)Cc1cccc2ccccc12 | – | 6.33% [at 42.5 µM]
CC(C)(C)C1CCC(CC2=C(O)c3ccccc3C(=O)C2=O)CC1 (stereo not given) | 29.8 µM (active) | –
CN(C)[C@@H]1C(=O)C(C(N)=O)=C(O)[C@@]2(O)C(=O)C3=C(O)c4c(O)ccc(Cl)c4[C@@H](O)[C@H]3C[C@@H]12 | – | 9.78% [at 42.5 µM]
COc1ccc(CN2CCN(C(c3ccc(F)cc3)c3ccc(F)cc3)CC2)c(OC)c1OC | – | -13.4% [at 42.5 µM]
Cn1cc(C(=O)[C@@H]2CCc3nc[nH]c3C2)c2ccccc21 | – | -9.9% [at 42.5 µM]
Oc1ccc2cc(SSc3ccc4cc(O)ccc4c3)ccc2c1 | inactive | –
O=C1C=CC(=O)N1 | 55.9 µM (active) | –
ON=C1CCCC1 | – | -10.2%
O=C(O)c1c(Cl)cccc1Cl | – | -3.33%
Nc1c2ccccc2nc2ccccc12 | – | 10% [at 42.5 µM]
N=C1N=C(N)c2ccccc21 | – | -10.4%
CCCC/C=C/CCCCO | – | 2.3%
O=c1[nH]cnc2nc[nH]c12 | – | 16.2% [at 42.5 µM]
CCOC(=O)O[C@]1(C(=O)OCCl)CC[C@H]2[C@@H]3CCC4=CC(=O)C=C[C@]4(C)[C@H]3[C@@H](O)C[C@@]21C | – | 0.376% [at 42.5 µM]
CCCCCCCCS(=O)C(C)Cc1ccc2c(c1)OCO2 (stereo not given) | – | -1.71%
CCCCCCCCCCCCCCCC(=O)OC[C@H](O)[C@H]1OC(=O)C(O)=C1O | – | -7.7%
CCN(C(=O)N(CC)c1ccccc1)c1ccccc1 | – | 12%
